# Tau fil binding: binds recombinant human tau filaments. Potency, µM (highest dose often 57.1 µM), inactives show at the highest dose activity change, negative = inhibition. recombinant tau filaments, thioflavin S fluorescence, 15 h; filaments grown with octadecylsulfate alongside compound. 2% of 71,000 active. P10636;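 note: % is set by controls: 0 for no effect and ±100 for the full control effect; actives lower thioflavin S fluorescence by blocking filaments or displacing dye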
#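 Assay mix: 1 uM His-tagged tau, 30 uM sodium octadecylsulfate, thioflavine S dye in HEPES/NaCl/DTT buffer. Compound is added prior to the inducer. Fluorescence after 15 h at 37 C.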
# FLuc inh: inhibitors of firefly luciferase | P08659 | purified firefly luciferase, luminescence, 8 min | Potency, µM (titrated, usually from 57.1 µM), for the others: top-dose activity change, negative = inhibition, most hits filed as inhibitors | 2.2% of 72,000 active; note: % is set by controls: 0 for no effect and ±100 for the full control effect; nearly all actives have a fitted effect of over 40% in size
#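 Inhibition of light generation by firefly luciferase from ATP and luciferin was profiled with concentration-response curves per sample, ATP held at 10 uM within the enzyme's linear range. Plates were read by luminescence after an 8-minute ambient incubation.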
# Peg3 imprint: inducers of genomic imprint erasure in mouse ES cells. mouse ES Peg3-LacZ reporter, beta-gal luminescence, 40 h. Potency, µM (series often up to 60.7 µM), for inactives: at the top dose activity change, positive = activation, most hits filed as activators. 0.02% of 110,000 active. AID 1948
#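 Readout: BetaGlo luminescence (5 min, room temp) for LacZ from the normally silent maternal Peg3 allele in female Peg3LacZ-Neo ES cells. Cells 300/well, 40 h, 37C, 5% CO2. Data normalized per plate to negative controls.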
# p53ts 39C tox: cytotoxicity in p53ts cells at nonpermissive temperature | 1.5% of 130,000 active | H1299-p53A138V viability at 39C, ATP luminescence, 24 h | AID 902 | Potency, µM (highest dose often 46.1 µM), without a hit: at the highest dose activity change, negative = cell killing, hits mostly cytotoxic; note: % is set by controls: 0 for no effect and ±100 for the full control effect; nearly all actives have a fitted effect of over 55% in size
# p53ts 32C kill: p53ts cell cytotoxicity, permissive temperature. H1299-p53A138V at 32C, ATP luminescence viability, 24 h. 0.93% of 130,000 active. Potency, µM (doses to about 46.1 µM), for inactives: at the highest dose activity change, negative = cytotoxicity, usual class: cytotoxic;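 note: 0% = DMSO and -100% = full killing by reference compound; nearly all actives have a fitted effect of over 55% in size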
#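 Viability by ATPlite luminescence after 24 h compound treatment (up to 46 uM) at the permissive 32C. Cells are H1299 carrying p53 A138V. Scale runs from DMSO basal to 100 uM tamoxifen as full kill; AC50 from Hill fits.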
# Numbers without * were called inactive; i = inactive; ? = inconclusive; · = no result given; ! = a repeat was not active; [ ] = another dose, or the depositor's remark. An excerpt weighted towards active compounds, which were near 3.4% of everything screened. Calls come from the whole dose curve; as a rule, active = well fitted curve in the direction sought with a large enough effect; inconclusive = small, poorly fitted or top-dose-only effect, or another doubt; inactive = no such curve, though single readings can be large; an effect the other way counts as inactive or inconclusive. Potency is the fitted concentration of half-maximal effect.
SMILES,Tau fil binding,FLuc inh,Peg3 imprint,p53ts 39C tox,p53ts 32C kill
CO[C@H]1/C=C/O[C@@]2(C)Oc3c(C)c(O)c4c(O)c(c5c(c4c3C2=O)NC2(CCN(CC(C)C)CC2)N=5)=NC(=O)/C(C)=C\C=C\[C@H](C)[C@H](O)[C@@H](C)[C@@H](O)[C@@H](C)[C@H](OC(C)=O)[C@@H]1C,0.4µM*,·,-8%,6%,0%[1.84 µM]
c1ccc(-n2c(-c3cccs3)nc3nc4ccccc4nc32)cc1,·,·,·,2%,·
O=C(Nc1cccnc1)Nc1ccc2c(c1)OCO2,-4%,16µM*,-74%,?,?
CC(C)N(CCC(=O)c1ccc2ccccc2c1)Cc1ccccc1,-3%,-1%,-34%,32µM*,20µM*
CC1=C/C(=C\c2ccc3c(c2)OCO3)C(=O)S1,25µM*,-14%,-22%,133%,6%
CCCCSc1nnc(-c2ccccc2N)c(=O)[nH]1,·,·,·,1%,-8%
CC(=O)Nc1ccc(Nc2ccc3cc(S(=O)(=O)N4CCCCC4)ccc3n2)cc1,·,·,-8%[10.9 µM],-14%,6%
Cc1ccc(-c2nnc(SCc3ccccc3C#N)o2)cc1,·,·,-36%[10.9 µM],-13%,-30%
O=C(Nc1cccc2ccccc12)c1ccccc1,-10%[11.4 µM],0%[11.4 µM],-2%[10.9 µM],5%[9.22 µM],2%[9.22 µM]
COc1ccc(-c2cc(OC)c3c(C)oc(C)c3c(=O)c2)cc1OC,25µM*,1%,3%,-8%,11%
CCCCN1C(=O)c2[nH]nc(-c3ccccc3O)c2C1c1ccc(OCc2ccccc2)c(OC)c1 (configuration not stated),·,·,-11%[10.9 µM],-11%,25%
COC(=O)C1=C(C)N=c2s/c(=C/c3cccs3)c(=O)n2C1c1cccs1 (configuration not stated),1µM*,0%,3%,14%,22%
COc1ccc(-n2c(=O)c(CCc3ccccc3)nc3cnc(N4CCNCC4)nc32)cc1,7%,1%[11.4 µM],·,-13%,-7%
CCOc1ccc(CCNC(=O)C(CC(C)C)N2Cc3ccccc3C2=O)cc1OCC (configuration not stated),·,·,·,·,-9%
CN(C)c1ccc(-c2cc(NCc3cccnc3)ncn2)cc1,-5%,-16%[2.29 µM],-41%,7.9µM*,?
CCCCOC(=O)c1ccc(NC(=O)c2cnccn2)cc1,25µM*,-5%,-45%,-10%,-3%
Cc1ccc(CNC(=O)C2CCC(CNS(=O)(=O)c3ccc(C)cc3)CC2)cc1 (configuration not stated),·,·,-18%[10.9 µM],-6%,-11%
CCN(CC)CC[n+]1ccc2c(C)c3[nH]c4ccc(O)cc4c3c(C)c2c1,4µM*,0%[11.4 µM],14%[10.9 µM],10%[9.22 µM],9%[9.22 µM]
CC(C)Nc1ncnc2c1cnn2-c1ccccc1,3%,7.9µM*,-41%,?,13µM*
C[C@@H](C(=O)O)c1ccc(N2Cc3ccccc3C2=O)cc1,10%[25.6 µM],5µM*,-82%[16.8 µM],5µM*,10µM*
C=CCn1c(SCC(=O)Nc2ccc(NC(=O)c3ccco3)c(OC)c2)nnc1-c1ccncc1,13µM*,8%,-11%,-6%,6%
CN(C)c1ccc(NC(=O)Nc2cccc(Cl)c2)cc1,5µM*,10µM*,-69%,?,-23%
CN(C)c1ccc(N=Nc2ccccc2C(=O)OCC(=O)N(C)c2ccccc2)cc1,·,·,·,?,10µM*
CCCOc1ccc(-c2nnc(-c3ccco3)o2)cc1,28%,10µM*,-78%,?,13µM*
CC(=O)C1=C(C)N=c2s/c(=C/c3ccc4c(c3)OCO4)c(=O)n2C1c1ccc(N(C)C)cc1 (configuration not stated),4µM*,-2%,-10%,-9%,8%
SMILES,Tau fil binding,FLuc inh,Peg3 imprint,p53ts 39C tox,p53ts 32C kill
COc1ccc(Br)cc1CNC(=O)CN1C(=O)CCCc2ccccc21,·,·,·,·,-7%
O=C(O)C1CN(CCCP(=O)(O)O)CCN1 (configuration not stated),·,·,-4%,·,·
CCCN1CCN(CCCNC(=O)c2ccc3c(c2)sc2nc(-c4ccc(OCC)cc4)cn23)CC1,·,·,-30%[10.9 µM],13µM*,?
CCCCC[C@H](O)c1cccc(OCc2ccc3ccccc3n2)c1,-6%,-11%,·,42%,12%
CC(C)c1ccc(S(=O)(=O)/N=C2/C=C(Sc3ncn[nH]3)C(=O)c3ccccc32)cc1,·,·,·,8.9µM*,·
O=C(Nc1ccc(Cl)cc1)c1ccc2c(c1)OCO2,40%,4µM*,-66%,-29%,?
CCOC(=O)c1ccc(NC(=O)CC2SCCNC2=O)cc1 (configuration not stated),-5%,-13%,17%,13µM*,13µM*
